In PubChem BioAssay AID493131 (Broad Institute, 2011):
In all, about 340,000 compounds went through this assay and about 3,300 (0.97%) were called active.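 How the source made its calls: active means mean activation above about 17%, with every replicate also reaching it (limit read from the data, passing the limit was not always enough); inconclusive means only one of the two conditions met; inactive means the rest.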 Shown is part of a subset that was picked to be rich in actives.

What follows are compounds tested against Protein FosB (Mus musculus) (UniProt P13346) (assay: enhancers of mouse delta FosB DNA binding – biochemical, fluorescence polarization, TAMRA-CDK5 oligo, single point, primary screen (AID 493131;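 further: fluorescence polarization rise as delta FosB binds a TAMRA Cdk5 AP-1 oligo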)). Settings: purified delta FosB, at 25 µM, active compounds read high, percent of positive-control signal above neutral wells.
Chain of Protein FosB (Mus musculus) (P13346 whole entry, looked up): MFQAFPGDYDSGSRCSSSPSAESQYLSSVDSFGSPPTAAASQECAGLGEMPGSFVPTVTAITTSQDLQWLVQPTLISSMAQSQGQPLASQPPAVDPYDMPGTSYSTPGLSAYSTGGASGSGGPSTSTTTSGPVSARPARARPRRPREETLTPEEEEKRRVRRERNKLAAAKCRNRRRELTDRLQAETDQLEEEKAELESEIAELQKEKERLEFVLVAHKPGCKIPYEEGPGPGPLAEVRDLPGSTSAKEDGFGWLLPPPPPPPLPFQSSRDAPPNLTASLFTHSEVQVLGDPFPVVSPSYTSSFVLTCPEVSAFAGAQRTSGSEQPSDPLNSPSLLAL

activation, active:
CNc1nc(Nc2ccc(C)c(Cl)c2)nc(N)c1[N+](=O)[O-] 60.7%, NC(=O)NC(=O)CSc1nc2cc([N+](=O)[O-])ccc2n1-c1cccc(C(F)(F)F)c1 20.9%, COc1ccc(-n2c(SCC(=O)Nc3sc4c(c3C#N)CCCC4)nnc2-c2ccc(O)cc2)cc1 23.1%, C=CCn1c(=NC(=O)c2ccc(S(=O)(=O)N3CCCC3)cc2)sc2cc(NC(C)=O)ccc21 50.4%, CCOc1ccccc1NC(=O)Cn1nnc(C(=O)NCc2cccs2)c1N 28.6%, CC(C)n1cnc2c(NCc3ccccc3)cc(OCC3CCN(C)CC3)cc21 91.8%, Cc1ccc(-c2cc(C(=O)NCc3cn(C)nc3C)c3cc(Br)ccc3n2)cc1 36.8%, O=c1c2ccccc2oc2nc(C3CCCCC3)n(Cc3ccco3)c(=O)c12 34%, CC(=O)Nc1ccc(S(=O)(=O)NCC(=O)OCc2cc(=O)oc3ccc4ccccc4c23)cc1 38.6%, COc1cccc(CNC(=O)c2nnn(CC(=O)Nc3cc(C)ccc3C)c2N)c1 52.8%, COc1cccc(CNC(=O)c2nnn(CC(=O)Nc3cc(Cl)ccc3C)c2N)c1 70.5%, CC[C@@H](C)[C@@H]1CN([C@@H](C)CN2CCC[C@H]2CN2C(N)=NC[C@H]2C(C)C)C(=N)N1CCc1ccc(Cl)c(Cl)c1 23.1%, O=C(Nc1ccccc1)c1ccc(NC(=O)c2cccs2)cc1 19%, Cc1ccc(S(=O)(=O)N2CCC(Oc3ccc(-n4cnnn4)cc3)CC2)cc1 58.6%, COc1ccc(CNC(=O)c2nnn(CC(=O)Nc3cc(C)cc(C)c3)c2N)cc1 48.3%, CC(=O)c1ccc(NC(=O)C2CC(=O)Nc3nc4ccccc4n32)cc1 (stereo unspecified) 19.8%, O=C(Nc1ccc(Br)cc1)c1cc(S(=O)(=O)Nc2ccccn2)ccc1Cl 40.2%

activation, inactive:
COc1ccc(CCNC(=O)C2CCCN2C(=O)Nc2ccccc2)cc1OC (stereo unspecified) 1.24%, COc1ccccc1OCC(O)CN1CCOCC1 (stereo unspecified) -1.24%, O=C(Nc1ccc(S(=O)(=O)Nc2ccccn2)cc1)c1ccccc1 -2.22%, COc1ccc(CNC(=O)c2ccc3oc(C(C)C)nc3c2)cc1 -6.34%, COc1cccc(CN(C)CC(=O)Nc2sc3c(c2C#N)CCC3)c1 -3.77%, S=c1c2[nH]cnc2ncn1CCSc1ncnc2nc[nH]c12 3.83%, O=C(NC(=S)Nc1ccc(NC(=O)c2cccs2)cc1)c1ccc([N+](=O)[O-])cc1 -0.174%, CCCOc1ccc(/C=N/NC(=O)C2CC2)c(OCCC)c1 -10.6%, COC(=O)c1cc(OC)c(OC)cc1NC(=O)CSc1ccc(C)cc1 -0.589%, CC(=O)c1ccc(S(=O)(=O)N2CCC(Oc3ccc(-n4cnnn4)cc3)CC2)cc1 12.7%, COc1cc(C2C(C(=O)Nc3ccccc3OC)=C(C)Nc3ncnn32)ccc1O (stereo unspecified) -9.43%, CS(=O)(=O)N1CCc2nc(-c3ccccc3)sc2C1 -1.76%, CCCSc1nc2sc3c(c2c(=O)n1-c1ccc(OC)cc1)CCN(C)C3 -14.7%, Cc1ccc(C(=O)NC(C)c2ccccc2)cc1Br (stereo unspecified) -1.72%, Cc1sc2ncnc(N3CCC(C(=O)NNC(=O)c4ccc(F)cc4)CC3)c2c1C -4.25%, COC(=O)c1ccc(C(=O)Nc2cc(Cl)ccc2Cl)cc1NC(=O)c1ccccc1C -4.76%, COc1ccc(CCN(C)C(=O)C23CC4CC(CC(Cl)(C4)C2)C3)cc1OC -11.5%, Cc1cc(C)cc(NC(=O)CN2C(=O)c3ccccc3C2=O)c1 3.94%, Cn1c(=O)c2ccccc2n(CC(=O)Nc2ccc3c(c2)OCCO3)c1=O 5.57%, O=C(Nc1c[nH]c(=O)[nH]c1=O)OCc1ccccc1 1.77%, Cc1ccc(S(=O)(=O)NCC(=O)Nc2ccc3c(c2)OCCO3)cc1 -0.347%, COc1ccc(NC(=O)CSc2nc(N)c(-c3ccccc3)c(=O)[nH]2)cc1 -6.21%, Cc1oc(CC(C)C)c(CN2CCCC2)c1C(=O)O 4.27%, CCCCC(c1nnnn1CS(=O)(=O)c1ccc(C)cc1)N1CCC(C(N)=O)CC1 (stereo unspecified) -1.34%, CC(Sc1nc2cc(Cl)ccc2s1)C(=O)Nc1ccc2c(c1)OCO2 (stereo unspecified) -3.52%, CC(=NC1CCN(Cc2ccccc2)CC1)c1c(O)[nH]c(=O)[nH]c1=O 6.14%, CCOc1ccc2[nH]c(C(=O)N/N=C/c3cccc(OC)c3OC)cc2c1 -5.75%, Cc1cccc(C)c1NC(=O)C1(C)c2cccc[n+]2CC(=O)N1Cc1cccs1 (stereo unspecified) -6.06%, Cc1ccc(NC(=O)COC(=O)CCc2nc3ccccc3n2-c2ccccc2)c(C)c1 -3.49%, CC(Sc1nncn1C)C(=O)Nc1ccccc1-c1ccccc1 (stereo unspecified) -4.45%, CCC(CO)Oc1cc(NC(=O)c2cccc(F)c2)c2ncn(C(C)C)c2c1 (stereo unspecified) 7.98%, CCc1ccc2nc(N(CCCN(C)C)C(=O)c3ccc4c(c3)OCCO4)sc2c1 -10.5%, Cc1ccc(NC(=O)Cn2nnc(C(=O)NCc3ccco3)c2N)c(C)c1 14.6%, COc1ccc(S(=O)(=O)N(C)CC(=O)Nc2ccc3c(c2)OCCO3)cc1OC -3.7%, C=CCNC(=O)c1ccc2c3n(nc2c1)-c1ccc(C)cc1CO3 -4.63%, COc1ccccc1C(=O)COC(=O)CNS(=O)(=O)c1ccc(NC(C)=O)cc1 -5.62%, COCCOC(=O)C1=C(C)Nc2nc(C)nn2C1c1ccccc1 (stereo unspecified) -7.61%, Cc1cccc(Nc2nnc(SCC(=O)c3c(N)n(C4CC4)c(=O)[nH]c3=O)s2)c1C -2.18%, CCOc1ccc(S(=O)(=O)N2CCN(C(=O)c3oc4ccccc4c3C)CC2)cc1 -13.9%, CCOc1ccc(CNC(=O)C2CCCN(c3nnc(C)c4c(C)n(-c5ccccc5)nc34)C2)cc1 (stereo unspecified) -5.11%, O=C(COC(=O)CNS(=O)(=O)c1ccc(F)c(F)c1F)NC1CCCC1 0.263%, CC(=O)NC(Cc1ccc(F)c(F)c1)C(=O)NC1CCN(c2nnnn2-c2ccccc2)CC1 (stereo unspecified) -5.56%, CCc1nnc(NS(=O)(=O)c2ccc(NC(=S)NC(=O)/C=C/c3cccs3)cc2)s1 -19.1%, COc1ccc(/C=N/NC(=O)c2ccncc2)cc1CN1CCCc2ccccc21 -19.4%, CCOc1ccccc1-n1c(SCC(=O)NCc2ccco2)nnc1-c1ccncc1 -2.73%, CCCOCC(O)CC(CC)C(=O)NNC(=S)Nc1ccccc1 (stereo unspecified) -0.789%, O=C(Nc1ccc(Br)cn1)C1CCN(S(=O)(=O)c2cccs2)CC1 0.962%, COc1ccc(S(=O)(=O)NCCOc2ccccc2)cc1F 7.41%, CN(CC(O)COc1ccc(S(=O)(=O)N2CCOCC2)cc1Cl)C1CCCCC1 (stereo unspecified) -9.15%, Cc1ccc(/C=N/NC(=O)COc2ccccc2-c2ccccc2)cc1 2.13%, Nc1ccccc1/C=N\N=C/c1ccccc1N 1.65%, CC(=O)N1CCN(CC(c2ccccc2)c2ccccc2)CC1 1.45%, COc1ccc(-n2cnc3cc(NCc4ccco4)ccc32)cc1 -0.508%, COc1ccc(OCCCC(=O)Nc2nnc(C3CCCO3)s2)cc1 (stereo unspecified) -9.89%, Clc1ccc(C2[C@H]3CN(CC4CCCCC4)[C@H](c4ccccc4)C34CC2(c2cccnc2)C4)cn1 (stereo partly specified) 2.72%, CC(NC(=O)CCCC1CCCCC1)c1ccc(S(N)(=O)=O)cc1 (stereo unspecified) -18.3%, C#Cc1ccc([C@@H]2C=C(C(=O)O)O[C@H](OCCCCO)C2)cc1 -5.67%, Nc1nonc1-n1nnc(C(=O)N/N=C/C2CCCCC2)c1-c1ccccc1 -11.3%, Cc1ccc2c(c1)C1CN(C)CCC1N2C(=S)Nc1ccc(OC(F)F)cc1 (stereo unspecified) -5.28%, CC(=O)Nc1ccc(S(=O)(=O)N2CCSCC2)cc1 -10.4%, O=C(N/N=C/c1ccco1)c1csc2c1CCCC2 2.38%, Cc1ccc(C)c(NC(=O)C(c2ccccc2)N2CCN(CC(=O)NC3CC3)CC2)c1 (stereo unspecified) -10.9%, C/C(CC(=O)NCc1ccc(Cl)cc1)=N\NC(=O)COc1ccc(C)cc1Br -6.55%, Cc1c(/C=N\NC(=O)c2cc3ccccc3o2)c2ccccc2n1C -8.02%, CCc1nc2oc3ccccc3c(=O)c2c(=O)n1Cc1ccc(OC)cc1 -18.5%, CCCCn1c(N)c(N(CC(C)C)C(=O)c2ccc(-n3c(C)ccc3C)cc2)c(=O)[nH]c1=O 8.61%, CCCCNC(=O)C(C)N(CCN(C)C)C(=O)CCCN1C(=O)NC(c2ccc(Cl)cc2)C(C(=O)OCc2ccccc2)=C1C (stereo unspecified) -3.28%, COC(=O)c1c(C(=O)OC)c(-c2cccc(C)c2)n2c1CS(=O)C2 (stereo unspecified) -2.6%, CC(=O)Nc1ccc(S(=O)(=O)N2CCC(NC(=O)c3ccccc3)CC2)cc1 3.46%
